Screens (PubChem)
Rab2 wt GTP = changes GTP binding to wildtype dog Rab2A, up or down; P61105; GST-Rab2 wt beads, Bodipy-GTP binding, flow cytometry; GTP binding activity, % at 10 µM; 190,000 tested, 0.19% active; AID 760;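 active = GTP binding activity at least 20 points away from 100%, either lowered or raised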;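 note: 0% = beads with excess unlabeled GTP and 100% = no-compound control corrected for plate trend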
Rac1 wt GTP bind = modulators of human Rac1 wildtype GTP binding | P63000 | GST-Rac1 beads, fluorescent GTP binding, flow cytometry; actives lie on both sides; 0 = cold GTP competed, 100 = untreated | GTP binding activity (% of control), % at 10 µM | 190,000 tested, 0.27% active | AID 757;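 active = GTP binding activity at least 20 points away from the 100% control level, either lower or higher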
Rab7 wt GTP bind = dog Rab7 wildtype GTP binding, inhibitors and activators | GST-Rab7 beads, fluorescent GTP binding, flow cytometry; actives lie on both sides; untreated = 100%, excess cold GTP = 0% | GTP binding activity (percent of control), % at 10 µM | 190,000 tested, 0.055% active;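 active = fluorescent GTP binding to Rab7 beads changed by at least 20 points from the 100% baseline, either direction, mostly lower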;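 note: median green fluorescence of bound Bodipy-FL-GTP per Rab7 bead population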
Rac1 act GTP bind = modulators of GTP binding to human Rac1 activated mutant; GST-Rac1 activated beads, fluorescent GTP binding, flow cytometry; actives lie on both sides; 100% means binding = to untreated wells; AID 764; 190,000 tested, 0.11% active; percent activity (GTP binding), % at 10 µM; P63000;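 active = GTP binding at least 20 percentage points away from the 100% baseline, in either direction, so actives lie on both sides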
Cdc42 wt GTP = changes GTP binding to wildtype human Cdc42 | P60953 | GST-Cdc42 beads, Bodipy-GTP binding, flow cytometry; actives lie on both sides | percent activity (GTP binding), % at 10 µM | 190,000 tested, 0.2% active | AID 761;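 active = percent activity GTP binding at least 20 points away from the 100% baseline, either down as inhibitor or up as activator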;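 note: median bead fluorescence of bound Bodipy-FL-GTP at 100 nM; 0% = excess unlabeled GTP control and 100% = no compound control; below 100% means less GTP binding so inhibitor and above means activator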
Target sequence (P60953 whole entry, looked up): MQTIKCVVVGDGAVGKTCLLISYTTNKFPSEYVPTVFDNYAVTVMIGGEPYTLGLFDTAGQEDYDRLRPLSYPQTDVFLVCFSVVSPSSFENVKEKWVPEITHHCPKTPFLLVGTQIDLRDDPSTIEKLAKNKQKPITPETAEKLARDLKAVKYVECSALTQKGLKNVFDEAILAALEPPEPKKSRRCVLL
HRas wt GTP = human HRas wildtype GTP binding, change in either direction. GST-Ras wt beads, Bodipy-FL-GTP binding, flow cytometry; actives lie on both sides. 190,000 tested, 0.14% active. GTP binding activity, % at 10 µM. P01112;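 active = GTP binding activity at least 20% away from the 100% baseline, either lowered as inhibitor or raised as activator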;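 note: 0% = unlabeled GTP competition control and 100% = no-compound control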
Target sequence (P01112 whole entry, looked up): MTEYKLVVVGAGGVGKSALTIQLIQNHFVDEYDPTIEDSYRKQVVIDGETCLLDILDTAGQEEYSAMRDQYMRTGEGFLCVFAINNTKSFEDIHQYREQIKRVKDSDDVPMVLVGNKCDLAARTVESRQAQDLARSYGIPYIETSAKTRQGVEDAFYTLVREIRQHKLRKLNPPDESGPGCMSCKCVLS
* marks the source's active call; other numbers are inactive results; [ ] = remark or other dose. Sampled rows, rich in hits. Any-hit rate of the full collection: about 0.38%.

SMILES	Rab2 wt GTP	Rac1 wt GTP bind	Rab7 wt GTP bind	Rac1 act GTP bind	Cdc42 wt GTP	HRas wt GTP
COc1ccc(CN2C(=O)/C(=C/c3ccc(-c4ccc(Cl)c(C(=O)O)c4)o3)SC2=S)cc1	79.0*	76.0*	84.0	76.0*	75.0*	73.0*
O=C1N=C2SCCN2/C1=C\c1ccccc1Cl	101.0	101.0	98.0	100.0	103.0	101.0
COc1ccc(-c2cnc[nH]2)cc1	96.0	99.0	100.0	95.0	97.0	97.0
CCC(=O)c1ccc(OCC(=O)O)c(OC)c1	101.0	122.0*[activator]	96.0	104.0	105.0	100.0
Cc1c(C(=O)N2CCOCC2)oc2ccc(S(=O)(=O)N3CCCC3)cc12	103.0	103.0	100.0	100.0	102.0	103.0
CC(C)Cc1csc(NC(=O)c2ccc(Cl)cc2)c1C(=O)O	89.0	92.0	95.0	90.0	94.0	91.0
CCC(C)NS(=O)(=O)c1ccc(NC(=O)c2ccc([N+](=O)[O-])cc2Cl)cc1 (stereo not drawn)	98.0	101.0	99.0	96.0	99.0	96.0
Cc1ccc(O)c(N=Cc2cc(Cc3ccccc3)cc([N+](=O)[O-])c2O)c1	74.0*	77.0*	79.0*	68.0*	76.0*	82.0
N#CC(c1ccc(Cl)nn1)c1ccc(Cl)cc1Cl (stereo not drawn)	108.0	121.0*[activator]	105.0	99.0	112.0	108.0
Cc1ccc(C(=O)c2ccccc2C(=O)O)c(O)c1	99.0	103.0	100.0	98.0	102.0	101.0
COc1ccc(-c2cc(-c3ccccc3)c(C#N)c(=S)[nH]2)cc1	85.0	85.0	95.0	80.0	79.0*	82.0
N#C/C(=C/c1ccc([N+](=O)[O-])cc1)C(=O)Nc1ccccc1O	93.0	98.0	94.0	97.0	91.0	96.0
COc1ccc(N=C2NC(=O)/C(=C/c3ccc(O)c(OC)c3)S2)cc1	93.0	90.0	100.0	95.0	96.0	92.0
CCn1cc(C=C2C(=O)c3ccccc3C2=O)c2ccccc21	81.0	74.0*	83.0	81.0	78.0*	77.0*
CCc1nnc(NS(=O)(=O)c2ccc(Nc3ccc4nonc4c3[N+](=O)[O-])cc2)s1	76.0*	77.0*	87.0	83.0	81.0	77.0*
Cc1ccc(OCCn2cnc3cc([N+](=O)[O-])ccc3c2=O)cc1	79.0*	90.0	100.0	87.0	79.0*	82.0
Cc1cc2c(s1)c1cnn(CC(=O)NCCc3ccccc3)c(=O)c1n2C	94.0	99.0	98.0	95.0	96.0	96.0
CC(=O)Nc1ccc(Nc2ccc3nonc3c2[N+](=O)[O-])cc1	93.0	98.0	94.0	95.0	95.0	95.0
CCOc1cc(/C=C(/C#N)c2nc3ccccc3[nH]2)ccc1OCc1ccc(C(=O)O)o1	74.0*	85.0	92.0	86.0	77.0*	76.0*
NS(=O)(=O)c1ccc(N2N=C(c3ccccc3)CC2c2ccccc2)cc1 (stereo not drawn)	100.0	99.0	94.0	97.0	71.0*	98.0
c1ccc2oc(-c3csc(N4CCOCC4)n3)cc2c1	94.0	96.0	97.0	97.0	92.0	95.0
Cc1ccc(/C=C2\SC(=S)N(Cc3ccccc3)C2=O)o1	90.0	89.0	89.0	88.0	88.0	89.0
Nc1c(S(=O)(=O)c2cccs2)c2nc3ccccc3nc2n1/N=C/c1cccc(O)c1	46.0*	64.0*	73.0*	64.0*	45.0*	47.0*
CCOC1Cc2ccccc2N(C(N)=O)c2ccccc21 (stereo not drawn)	95.0	96.0	90.0	94.0	97.0	92.0
O=C(NCc1ccccc1Cl)C1CCC(CNc2nc(=S)[nH]c3ccccc23)CC1 (stereo not drawn)	88.0	78.0*	88.0	92.0	90.0	86.0
O=C(O)c1cccnc1SCc1cccc(Cl)c1	132.0*[activator]	129.0*[activator]	124.0*[activator]	127.0*[activator]	131.0*[activator]	125.0*[activator]
OC(c1cccc(OCc2ccccc2)c1)c1nnc(-c2ccccc2)o1 (stereo not drawn)	97.0	103.0	98.0	95.0	100.0	97.0
